How the values were obtained:
Experiment in all cases: DAPPL (digital affinity profiling via proximity ligation, sequencing); 10 mM Tris-HCl pH 7.5, 50 mM NaCl, 1 mM DTT, 4% glycerol, room temperature, 30 min; GST-TFs on glutathione beads, 16-mer random dsDNA library, 0.1% formaldehyde crosslink after washing; high values mean tight binding
Settings in all cases: protein: recombinant; tags: N-terminal GST; dsDNA, one strand shown
GABPA = molecular target: T1, GABPA (Homo sapiens, UniProt Q06546 1-454)
T1 sequence: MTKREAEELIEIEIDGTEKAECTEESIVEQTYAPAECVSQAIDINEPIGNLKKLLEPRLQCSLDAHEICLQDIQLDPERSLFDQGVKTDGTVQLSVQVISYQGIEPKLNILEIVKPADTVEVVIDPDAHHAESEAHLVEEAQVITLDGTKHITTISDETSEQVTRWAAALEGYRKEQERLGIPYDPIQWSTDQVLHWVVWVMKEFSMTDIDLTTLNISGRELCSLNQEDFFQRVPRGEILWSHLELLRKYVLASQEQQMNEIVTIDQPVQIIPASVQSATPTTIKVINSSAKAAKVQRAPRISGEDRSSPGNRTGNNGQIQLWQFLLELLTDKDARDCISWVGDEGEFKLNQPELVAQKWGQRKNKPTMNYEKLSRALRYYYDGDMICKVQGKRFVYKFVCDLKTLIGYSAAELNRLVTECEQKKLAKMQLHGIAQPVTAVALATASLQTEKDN
Procedure, shortened: (§1)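 Pools were built from human transcription factors expressed in yeast as GST fusions, captured on glutathione beads and DNA-barcoded, along with a tag-only sample. Incubation with 200 nmole of a 16-mer random double-stranded DNA library lasted 30 min at room temperature in Tris/NaCl/DTT/glycerol buffer, and was followed by washing, 0.1% formaldehyde crosslinking, proximity ligation, PCR amplification and Illumina NextSeq500 sequencing. Binding signal is the quotient of each hexamer's read frequency for a factor and its frequency for the tag-only sample.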

ERG = molecular target: T2, ERG (Homo sapiens, UniProt P11308 1-479)
T2 sequence: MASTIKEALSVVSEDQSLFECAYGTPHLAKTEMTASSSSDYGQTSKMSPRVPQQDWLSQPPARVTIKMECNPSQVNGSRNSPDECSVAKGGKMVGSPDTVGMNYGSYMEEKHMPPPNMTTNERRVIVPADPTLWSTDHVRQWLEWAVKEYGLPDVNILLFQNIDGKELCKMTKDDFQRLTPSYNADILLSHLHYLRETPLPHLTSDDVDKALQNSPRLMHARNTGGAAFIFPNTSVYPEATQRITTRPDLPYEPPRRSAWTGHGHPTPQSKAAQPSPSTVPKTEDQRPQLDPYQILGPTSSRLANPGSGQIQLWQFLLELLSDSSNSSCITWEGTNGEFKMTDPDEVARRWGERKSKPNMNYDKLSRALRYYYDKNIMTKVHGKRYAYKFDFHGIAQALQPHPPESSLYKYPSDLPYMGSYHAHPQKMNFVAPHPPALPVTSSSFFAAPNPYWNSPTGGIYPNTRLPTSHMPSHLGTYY
Procedure, shortened: as §1

EHF = molecular target: T3, EHF (Homo sapiens, UniProt Q9NZC4 1-300)
T3 sequence: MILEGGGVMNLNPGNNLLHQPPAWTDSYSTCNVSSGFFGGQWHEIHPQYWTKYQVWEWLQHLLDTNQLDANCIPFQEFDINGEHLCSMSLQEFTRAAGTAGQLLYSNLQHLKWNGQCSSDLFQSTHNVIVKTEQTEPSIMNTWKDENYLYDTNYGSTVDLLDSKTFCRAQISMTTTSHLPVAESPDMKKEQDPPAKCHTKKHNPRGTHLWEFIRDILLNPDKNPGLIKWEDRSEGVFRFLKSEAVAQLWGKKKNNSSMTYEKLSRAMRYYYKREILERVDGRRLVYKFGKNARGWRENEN
Procedure, shortened: as §1

SPIB = SPIB (Homo sapiens, UniProt Q01892 1-262)
Chain of SPIB (Q01892 whole entry): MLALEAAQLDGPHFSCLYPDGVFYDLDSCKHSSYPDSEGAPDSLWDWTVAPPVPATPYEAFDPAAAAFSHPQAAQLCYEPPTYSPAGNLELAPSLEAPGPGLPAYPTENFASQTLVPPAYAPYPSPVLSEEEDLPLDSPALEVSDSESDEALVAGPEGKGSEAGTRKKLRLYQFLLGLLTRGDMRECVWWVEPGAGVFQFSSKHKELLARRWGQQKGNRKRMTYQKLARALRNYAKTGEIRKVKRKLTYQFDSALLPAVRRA
Procedure, shortened: as §1

ELK3 = molecular target: T4, ELK3 (Homo sapiens, UniProt P41970 1-407)
T4 sequence: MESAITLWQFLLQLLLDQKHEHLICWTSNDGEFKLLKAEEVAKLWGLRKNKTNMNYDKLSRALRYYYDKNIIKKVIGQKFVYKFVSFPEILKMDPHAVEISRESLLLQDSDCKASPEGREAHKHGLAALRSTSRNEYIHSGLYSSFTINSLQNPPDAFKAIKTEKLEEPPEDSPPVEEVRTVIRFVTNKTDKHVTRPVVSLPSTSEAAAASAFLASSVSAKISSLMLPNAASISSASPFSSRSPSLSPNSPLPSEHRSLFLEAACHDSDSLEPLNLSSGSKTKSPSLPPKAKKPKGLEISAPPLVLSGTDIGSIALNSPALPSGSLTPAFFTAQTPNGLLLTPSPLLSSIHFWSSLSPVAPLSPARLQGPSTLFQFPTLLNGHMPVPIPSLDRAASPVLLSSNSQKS
Procedure, shortened: as §1

SPIC = molecular target: T5, SPIC (Homo sapiens, UniProt Q8N5J4 1-248)
T5 sequence: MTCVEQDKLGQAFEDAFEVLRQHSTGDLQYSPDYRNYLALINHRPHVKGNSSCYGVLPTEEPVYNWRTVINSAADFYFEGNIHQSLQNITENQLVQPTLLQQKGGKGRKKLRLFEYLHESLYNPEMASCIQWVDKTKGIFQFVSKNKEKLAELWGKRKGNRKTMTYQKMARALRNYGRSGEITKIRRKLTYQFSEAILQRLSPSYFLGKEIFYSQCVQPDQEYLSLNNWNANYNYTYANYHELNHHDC
Procedure, shortened: as §1

ELF4 = ELF4 (Homo sapiens, UniProt Q99607 1-663)
Chain of ELF4 (Q99607 whole entry): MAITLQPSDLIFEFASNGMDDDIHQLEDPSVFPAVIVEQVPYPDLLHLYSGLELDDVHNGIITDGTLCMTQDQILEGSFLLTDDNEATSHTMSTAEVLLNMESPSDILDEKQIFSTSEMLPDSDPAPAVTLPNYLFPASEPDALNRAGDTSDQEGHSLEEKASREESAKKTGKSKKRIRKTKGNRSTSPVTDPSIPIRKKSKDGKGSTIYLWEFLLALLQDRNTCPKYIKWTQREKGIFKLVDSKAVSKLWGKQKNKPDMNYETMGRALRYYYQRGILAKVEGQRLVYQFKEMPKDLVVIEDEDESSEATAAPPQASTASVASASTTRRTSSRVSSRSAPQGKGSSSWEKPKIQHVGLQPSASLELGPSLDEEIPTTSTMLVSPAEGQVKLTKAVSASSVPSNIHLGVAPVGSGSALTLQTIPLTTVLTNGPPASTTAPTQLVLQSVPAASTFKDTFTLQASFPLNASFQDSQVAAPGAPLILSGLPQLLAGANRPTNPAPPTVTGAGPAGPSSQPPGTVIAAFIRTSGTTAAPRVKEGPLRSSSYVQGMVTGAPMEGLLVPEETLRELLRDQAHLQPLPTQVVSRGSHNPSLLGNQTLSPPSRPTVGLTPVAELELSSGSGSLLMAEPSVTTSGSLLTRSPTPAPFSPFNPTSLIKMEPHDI
Procedure, shortened: as §1

ELK4 = molecular target: T6, ELK4 (Homo sapiens, UniProt P28324-2 1-405)
T6 sequence: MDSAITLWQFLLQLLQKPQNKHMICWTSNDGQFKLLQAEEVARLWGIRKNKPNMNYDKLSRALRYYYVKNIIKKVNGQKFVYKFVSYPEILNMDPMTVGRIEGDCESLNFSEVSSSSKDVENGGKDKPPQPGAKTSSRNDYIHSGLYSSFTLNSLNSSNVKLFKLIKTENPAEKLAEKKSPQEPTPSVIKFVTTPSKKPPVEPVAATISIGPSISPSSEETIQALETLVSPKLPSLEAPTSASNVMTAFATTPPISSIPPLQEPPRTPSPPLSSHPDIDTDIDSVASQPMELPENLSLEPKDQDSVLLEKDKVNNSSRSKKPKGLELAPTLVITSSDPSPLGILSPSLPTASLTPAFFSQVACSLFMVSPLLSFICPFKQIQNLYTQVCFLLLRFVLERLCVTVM
Procedure, shortened: as §1

ERF = molecular target: T7, ERF (Homo sapiens, UniProt P50548 1-548)
T7 sequence: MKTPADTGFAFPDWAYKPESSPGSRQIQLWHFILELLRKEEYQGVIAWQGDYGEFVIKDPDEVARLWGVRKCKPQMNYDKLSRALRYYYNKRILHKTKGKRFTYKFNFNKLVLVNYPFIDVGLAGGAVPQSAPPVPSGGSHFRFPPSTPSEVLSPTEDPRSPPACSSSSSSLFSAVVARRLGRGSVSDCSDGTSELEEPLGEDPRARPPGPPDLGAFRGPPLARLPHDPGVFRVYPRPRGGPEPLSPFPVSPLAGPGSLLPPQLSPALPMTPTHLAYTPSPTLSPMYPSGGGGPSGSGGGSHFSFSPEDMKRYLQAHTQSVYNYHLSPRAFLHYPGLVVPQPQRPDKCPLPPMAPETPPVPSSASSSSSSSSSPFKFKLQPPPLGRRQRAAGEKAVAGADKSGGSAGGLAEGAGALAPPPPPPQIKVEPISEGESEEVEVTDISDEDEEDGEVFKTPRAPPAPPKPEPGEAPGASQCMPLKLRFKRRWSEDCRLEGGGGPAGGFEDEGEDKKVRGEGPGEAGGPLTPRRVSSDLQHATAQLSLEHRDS
Procedure, shortened: as §1

ETV3L = molecular target: T8, ETV3L (Homo sapiens, UniProt Q6ZN32 1-361)
T8 sequence: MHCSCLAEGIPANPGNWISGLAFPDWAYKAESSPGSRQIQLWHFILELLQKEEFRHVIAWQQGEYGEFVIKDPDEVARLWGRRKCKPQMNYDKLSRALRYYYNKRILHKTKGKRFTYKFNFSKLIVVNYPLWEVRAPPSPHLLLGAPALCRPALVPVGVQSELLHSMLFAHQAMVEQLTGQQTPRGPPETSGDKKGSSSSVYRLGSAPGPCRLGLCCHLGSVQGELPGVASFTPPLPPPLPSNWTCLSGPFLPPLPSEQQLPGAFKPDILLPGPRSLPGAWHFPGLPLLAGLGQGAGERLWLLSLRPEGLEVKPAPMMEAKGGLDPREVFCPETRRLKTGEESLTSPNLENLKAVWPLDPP
Procedure, shortened: as §1

ETS2 = molecular target: T9, ETS2 (Homo sapiens, UniProt P15036 1-469)
T9 sequence: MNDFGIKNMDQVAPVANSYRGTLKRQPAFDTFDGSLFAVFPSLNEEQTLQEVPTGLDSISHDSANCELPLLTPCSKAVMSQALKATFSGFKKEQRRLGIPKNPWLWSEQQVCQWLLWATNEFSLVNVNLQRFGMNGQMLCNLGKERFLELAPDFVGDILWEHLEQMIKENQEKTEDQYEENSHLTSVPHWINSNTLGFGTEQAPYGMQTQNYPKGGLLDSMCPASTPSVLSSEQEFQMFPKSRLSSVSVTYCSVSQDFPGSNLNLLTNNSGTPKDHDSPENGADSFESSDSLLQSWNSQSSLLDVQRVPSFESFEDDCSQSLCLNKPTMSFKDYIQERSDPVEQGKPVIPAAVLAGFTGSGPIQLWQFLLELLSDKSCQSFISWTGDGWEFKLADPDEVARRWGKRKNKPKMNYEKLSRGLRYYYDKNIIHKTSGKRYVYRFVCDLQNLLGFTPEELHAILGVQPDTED
Procedure, shortened: as §1

ETV7 = molecular target: T10, ETV7 (Homo sapiens, UniProt Q9Y603 1-341)
T10 sequence: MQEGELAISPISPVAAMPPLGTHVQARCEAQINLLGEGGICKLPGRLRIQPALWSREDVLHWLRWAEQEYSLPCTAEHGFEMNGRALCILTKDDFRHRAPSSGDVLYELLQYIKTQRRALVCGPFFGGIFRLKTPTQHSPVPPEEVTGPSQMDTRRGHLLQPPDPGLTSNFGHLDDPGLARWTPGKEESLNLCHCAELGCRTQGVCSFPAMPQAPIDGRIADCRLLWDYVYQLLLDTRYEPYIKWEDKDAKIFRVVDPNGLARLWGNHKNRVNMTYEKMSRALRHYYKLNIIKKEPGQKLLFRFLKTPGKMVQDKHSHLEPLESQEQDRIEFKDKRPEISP
Procedure, shortened: as §1

ETV3 = molecular target: T11, ETV3 (Homo sapiens, UniProt P41162-2 1-143)
T11 sequence: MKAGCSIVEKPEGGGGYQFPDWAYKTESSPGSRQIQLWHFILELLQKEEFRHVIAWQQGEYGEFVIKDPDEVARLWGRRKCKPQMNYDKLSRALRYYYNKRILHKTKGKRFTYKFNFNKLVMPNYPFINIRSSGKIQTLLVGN
Procedure, shortened: as §1

ETV6 = ETV6 (Homo sapiens, UniProt P41212 1-452)
Chain of ETV6 (P41212 whole entry): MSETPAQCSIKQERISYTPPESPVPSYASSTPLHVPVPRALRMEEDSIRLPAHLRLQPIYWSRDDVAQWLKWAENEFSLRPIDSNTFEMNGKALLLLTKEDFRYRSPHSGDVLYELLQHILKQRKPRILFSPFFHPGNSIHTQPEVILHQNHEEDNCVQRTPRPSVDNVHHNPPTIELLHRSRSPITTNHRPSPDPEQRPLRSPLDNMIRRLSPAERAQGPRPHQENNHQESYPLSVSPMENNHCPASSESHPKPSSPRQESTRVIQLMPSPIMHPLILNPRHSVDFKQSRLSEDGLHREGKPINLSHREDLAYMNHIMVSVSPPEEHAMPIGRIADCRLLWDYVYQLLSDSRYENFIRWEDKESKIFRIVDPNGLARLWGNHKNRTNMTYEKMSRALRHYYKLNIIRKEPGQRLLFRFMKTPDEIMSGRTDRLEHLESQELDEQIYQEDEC
Procedure, shortened: as §1

ELF3 = molecular target: T12, ELF3 (Homo sapiens, UniProt P78545 1-371)
T12 sequence: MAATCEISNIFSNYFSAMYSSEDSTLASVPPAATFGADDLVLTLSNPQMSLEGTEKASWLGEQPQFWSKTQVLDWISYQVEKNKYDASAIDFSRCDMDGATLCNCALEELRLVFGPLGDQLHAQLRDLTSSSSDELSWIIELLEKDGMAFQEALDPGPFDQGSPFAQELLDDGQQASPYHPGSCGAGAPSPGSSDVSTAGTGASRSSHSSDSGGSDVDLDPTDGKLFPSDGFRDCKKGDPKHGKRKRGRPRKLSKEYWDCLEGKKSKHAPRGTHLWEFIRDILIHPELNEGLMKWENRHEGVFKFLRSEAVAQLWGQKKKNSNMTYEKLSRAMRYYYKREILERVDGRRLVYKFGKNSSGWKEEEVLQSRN
Procedure, shortened: as §1

Sequence | binding signal (GABPA) | binding signal (ERG) | binding signal (EHF) | binding signal (SPIB) | binding signal (ELK3) | binding signal (SPIC) | binding signal (ELF4) | binding signal (ELK4) | binding signal (ERF) | binding signal (ETV3L) | binding signal (ETS2) | binding signal (ETV7) | binding signal (ETV3) | binding signal (ETV6) | binding signal (ELF3)
CATATG | 1.09 fold enrichment (6-mer frequency, TF over GST control) | 1.07 fold enrichment (6-mer frequency, TF over GST control) | 1.01 fold enrichment (6-mer frequency, TF over GST control) | 1.04 fold enrichment (6-mer frequency, TF over GST control) | 1.04 fold enrichment (6-mer frequency, TF over GST control) | 1.01 fold enrichment (6-mer frequency, TF over GST control) | 1.04 fold enrichment (6-mer frequency, TF over GST control) | 1.11 fold enrichment (6-mer frequency, TF over GST control) | 1.06 fold enrichment (6-mer frequency, TF over GST control) | 1.06 fold enrichment (6-mer frequency, TF over GST control) | 1.04 fold enrichment (6-mer frequency, TF over GST control) | 1.14 fold enrichment (6-mer frequency, TF over GST control) | 1.02 fold enrichment (6-mer frequency, TF over GST control) | 1.03 fold enrichment (6-mer frequency, TF over GST control) | 
GTATGA |  |  |  | 1.05 fold enrichment (6-mer frequency, TF over GST control) |  | 1.09 fold enrichment (6-mer frequency, TF over GST control) | 1.03 fold enrichment (6-mer frequency, TF over GST control) | 1.01 fold enrichment (6-mer frequency, TF over GST control) |  |  | 1.01 fold enrichment (6-mer frequency, TF over GST control) |  | 1.02 fold enrichment (6-mer frequency, TF over GST control) |  | 1.02 fold enrichment (6-mer frequency, TF over GST control)

From PMC7862700, “An all-to-all approach to the identification of sequence-specific readers for epigenetic DNA modifications on cytosine”
